{"source": "PubChem BioAssay (NCI)", "note": "Compounds without any hit were thinned out: in the full panel of roughly 83,000, 20% have a hit.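 Each cell line was grown in a 96-well plate and treated with one concentration of compound for 48 hours. Values below 10 were considered active.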 The source made the active and inactive calls."}
{"system": "MCF7 breast", "assay": "NCI-60 one-dose screen, 48 h (100 = growth as untreated, 0 = no growth, -100 = all killed)", "conditions": "10 µM unless noted"}
{"smiles": "O=C(CSc1nc2sc3c(c2c(=O)n1-c1ccc(Cl)cc1)CCCC3)NNC(=O)Nc1cccc(C(F)(F)F)c1", "growth": "16.7% (inactive)"}
{"smiles": "CCCCN1C(=O)/C(=c2\\sc3n(c2=O)C2C(NN=3)N(CC)C(=O)N2CC)c2cc(Cl)ccc21", "note": "(centres undefined)", "growth": "27.5% (inactive)"}
{"smiles": "COc1cc(OC)c(C2C(Cl)C(=O)N2Nc2ncnc3ccccc23)cc1OC", "note": "(centres undefined)", "growth": "83% (inactive)"}
{"smiles": "CC(=O)Oc1ccccc1C(=O)Nc1ccc(C(=O)/C=C/c2ccncc2)cc1", "growth": "2.69% (active)"}
{"smiles": "COc1ccc(/C=C/C(=O)c2ccc(NC(=O)CSc3nnc(-c4ccc5nc(-c6ccc(Cl)cc6)[nH]c5c4)o3)cc2)cc1", "growth": "79.7% (inactive)"}
{"smiles": "COc1cc(/C=C/C(=O)c2ccc(F)cc2)ccc1Oc1nc(NCCO)nc(N2CCOCC2)n1", "growth": "10.2% (inactive)"}
{"smiles": "Cn1ccnc1C(=O)/C=C/c1ccc(NC(=O)Nc2ccc(Cl)cc2)cc1", "growth": "38.1% (inactive)"}
{"smiles": "O=C(CSc1nc2sc3c(c2c(=O)n1-c1ccc(Cl)cc1)CCCC3)NNC(=O)Nc1ccc(Cl)c(C(F)(F)F)c1", "growth": "18.6% (inactive)"}
{"smiles": "C#C[C@]1(O)CC[C@H]2[C@@H]3CC=C4c5sc(-c6ccc(F)cn6)nc5CC[C@]4(C)[C@H]3CC[C@@]21C", "growth": "12.1% (inactive)"}
{"smiles": "CC(=NNc1ncnc2ccccc12)c1ccc(S(C)(=O)=O)cc1", "growth": "87.5% (inactive)"}
{"smiles": "COc1ccc(-c2cc(C(=O)N=Nc3c(O)[nH]c4ccccc34)c3ccccc3n2)cc1OC", "growth": "89.9% (inactive)"}
{"smiles": "Fc1ccc(-c2cc3nc(C(Cl)Cl)nc(-c4ccc(Cl)cc4)n3n2)cc1", "growth": "16.5% (inactive)"}
{"smiles": "CN(C)c1ccc(/C=C2\\Cc3c(F)ccc(Br)c3C2=O)cc1", "growth": "39.8% (inactive)"}
{"smiles": "COC(=O)C1CN(S(=O)(=O)/N=C2\\NC(=O)NC2=C(Cl)Cl)C1", "growth": "34.1% (inactive)"}
{"smiles": "c1ccc2c(NCCCn3ccnc3)c3oc4ccccc4c3nc2c1", "growth": "-11.4% (active)"}
{"smiles": "Fc1ccc(-c2nc(C(Cl)Cl)nc3cc(-c4ccccc4)nn23)cc1", "growth": "21.5% (inactive)"}
{"smiles": "N#Cc1c(-c2ccc(F)cc2)nc2c(C#N)c(Nc3ccccc3)nn2c1N", "growth": "91.7% (inactive)"}
{"smiles": "C#Cc1nc(C2=C(C)C(O)CC2)cs1", "note": "(centres undefined)", "growth": "85.1% (inactive)"}
{"smiles": "O=C(O)CCCCCN1C(=O)/C(=C/c2ccc(O)c(O)c2)SC1=S", "growth": "90.5% (inactive)"}
{"smiles": "CCN1CCN(/C(=N\\c2sc(-c3ccccc3)nc2-c2ccccc2)c2ccccc2)CC1", "growth": "67.3% (inactive)"}
{"smiles": "CS(=O)(=O)c1ccc(-c2nc3ccccn3c2/C=N/Nc2nc(-c3ccc(Br)cc3)cs2)cc1", "growth": "92.4% (inactive)"}
{"smiles": "CS(=O)(=O)Nc1ccc(-c2nn(-c3ccc(S(C)(=O)=O)cc3)cc2/C=C/C(=O)c2ccc(NC(=O)CO[N+](=O)[O-])cc2)cc1", "growth": "94.5% (inactive)"}
{"smiles": "Clc1ccc(-c2cn3cc(Cc4ccc(Cl)c(Cl)c4)sc3n2)cc1", "growth": "49.2% (inactive)"}
{"smiles": "CC(O)C(NC(=O)C1CCCN1C(=O)CNC(=O)C1CC(=O)NCC(=O)NC(Cc2c[nH]c3ccccc23)C(=O)NC(Cc2ccc(O)cc2)C(=O)NCC(=O)NC(CO)C(=O)NC(CCC(N)=O)C(=O)NC(Cc2c[nH]c3ccccc23)C(=O)N1)C(=O)NCC(=O)NC(CCC(N)=O)C(=O)NC(CCCNC(=N)N)C(=O)NC(CC(=O)O)C(=O)O", "note": "(centres undefined)", "growth": "96.4% (inactive)"}
{"smiles": "O=C(CSc1nccc(=O)[nH]1)Nc1ccc(-c2nc3ccccc3[nH]2)cc1", "growth": "103% (inactive)"}
{"smiles": "O=c1[nH]c2ccccc2cc1CSc1ccccc1Nc1nccc(-c2ccc(C(F)(F)F)cc2)n1", "growth": "40.3% (inactive)"}
{"smiles": "CCOC(=O)c1c(Nc2ccccc2)nn2c(N)c(C#N)c(-c3ccc(OC)cc3)nc12", "growth": "70.3% (inactive)"}
{"smiles": "COc1ccc(C(=O)/C=C/c2ccc(OCc3ccc(Cl)cc3)c(OC)c2)cc1OC", "growth": "20.4% (inactive)"}
{"smiles": "CCCCCCNC(=O)Oc1ccc(/C(=C(/C)c2ccccc2)c2ccc(OCCN3CCCCCC3)cc2)cc1", "growth": "13.6% (inactive)"}
{"smiles": "Clc1ccc2oc3c(OCCCn4ccnc4)c4ccccc4nc3c2c1", "growth": "63.2% (inactive)"}
{"smiles": "COc1ccc(-n2c(SCC(=O)Nc3ccc(-c4nc5ccccc5[nH]4)cc3)nc3ccccc3c2=O)cc1", "growth": "-49.2% (active)"}
{"smiles": "Cc1cc2nc3c4cc(Cl)ccc4n(CC(=O)NCCN(C)C)c3nc2cc1C", "growth": "-19.8% (active)"}
{"smiles": "Cc1ccc(-c2nc(C(Cl)Cl)nc3cc(-c4ccccc4)nn23)cc1", "growth": "25.4% (inactive)"}
{"smiles": "C[C@@H]1CN(c2ccc3ncc(C#Cc4cncc(C(=O)Nc5ccc(CN6CCN(C)CC6)c(C(F)(F)F)c5)c4)n3n2)C[C@H](C)O1", "growth": "-64% (active)"}
{"smiles": "OC1CCN(CCCOc2c3ccc(Cl)cc3nc3c2oc2ccccc23)CC1", "growth": "-32.1% (active)"}
{"smiles": "CC(C)(C)Nc1nc2c(OCCc3ccccc3)cccn2c1-c1cccc(F)c1", "growth": "-13.4% (active)"}
{"smiles": "COc1cc(/C=C/C(=O)c2cc(OC)c(OC)c(OC)c2)ccc1OCc1ccccc1", "growth": "8.1% (active)"}
{"smiles": "C#Cc1nc(C2=C(C)C(OC(C)=O)/C(=N/OC(C)=O)C2)cs1", "note": "(centres undefined)", "growth": "25.9% (inactive)"}
{"smiles": "COc1ccc(/C=N/NC(=O)c2[nH]c3ccc(Br)cc3c2-c2ccccc2)s1", "growth": "6.97% (active)"}
